In paper PMC4336329 (PLoS ONE, 2015):
The whole screen tested about 310,000 compounds, of which about 14,000 (4.5%) showed an effect of 50% or more. Effects have a minus sign here. What follows is part of a selection rich in strong results, with near analogues and random picks from the rest.

The compounds below were run against human ether-à-go-go-related gene (hERG) potassium channel (human, UniProt Q12809) (assay: primary screen, population patch clamp on CHO cells stably expressing hERG; higher = less effect of the substance).
Chain of human ether-à-go-go-related gene (hERG) potassium channel (Q12809 whole entry, looked up): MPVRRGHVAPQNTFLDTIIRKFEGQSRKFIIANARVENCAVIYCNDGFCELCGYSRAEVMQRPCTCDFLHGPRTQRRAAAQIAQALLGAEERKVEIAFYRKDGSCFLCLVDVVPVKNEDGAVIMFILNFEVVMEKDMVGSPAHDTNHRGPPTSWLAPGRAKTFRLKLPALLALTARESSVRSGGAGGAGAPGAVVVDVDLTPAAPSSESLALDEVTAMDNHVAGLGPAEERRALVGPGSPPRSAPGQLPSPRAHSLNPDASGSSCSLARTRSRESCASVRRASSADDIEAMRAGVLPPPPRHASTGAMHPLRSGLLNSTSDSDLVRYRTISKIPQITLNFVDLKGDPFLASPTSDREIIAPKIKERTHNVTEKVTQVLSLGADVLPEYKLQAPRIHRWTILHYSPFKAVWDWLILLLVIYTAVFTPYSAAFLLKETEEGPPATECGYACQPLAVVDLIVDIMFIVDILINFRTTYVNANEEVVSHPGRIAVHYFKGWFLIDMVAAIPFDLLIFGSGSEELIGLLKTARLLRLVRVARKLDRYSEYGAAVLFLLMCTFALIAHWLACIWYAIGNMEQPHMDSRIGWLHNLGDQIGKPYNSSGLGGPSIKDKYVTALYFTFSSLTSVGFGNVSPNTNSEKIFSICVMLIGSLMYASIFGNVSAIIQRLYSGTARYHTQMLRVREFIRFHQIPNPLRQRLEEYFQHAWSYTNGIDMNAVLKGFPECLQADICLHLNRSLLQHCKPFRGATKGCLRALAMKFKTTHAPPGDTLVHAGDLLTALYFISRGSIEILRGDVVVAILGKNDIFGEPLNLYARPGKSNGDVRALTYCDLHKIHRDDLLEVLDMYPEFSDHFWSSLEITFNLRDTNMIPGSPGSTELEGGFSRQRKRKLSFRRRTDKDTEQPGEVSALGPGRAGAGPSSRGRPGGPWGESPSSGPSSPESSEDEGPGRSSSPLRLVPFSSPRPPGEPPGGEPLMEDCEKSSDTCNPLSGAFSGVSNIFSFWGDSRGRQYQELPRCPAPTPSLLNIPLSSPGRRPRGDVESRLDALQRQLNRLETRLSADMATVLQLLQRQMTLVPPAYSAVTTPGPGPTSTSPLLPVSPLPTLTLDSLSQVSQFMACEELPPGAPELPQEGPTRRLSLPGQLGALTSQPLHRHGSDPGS
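Also: peak tail current of the secondary pulse compared with the same well before compound.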

| Compound | hERG current change (%, negative = inhibition) at 10uM [%] |
| --- | --- |
| Cc1ccc(C(NC(=O)N2CCCC2)C(Cl)(Cl)Cl)cc1F (centres unmarked) | 19.1 |
| COc1cc(/C=N/NC(=O)CN2CCOCC2)ccc1OCc1ccccc1 | 5.45 |
| Cc1ccc2nc(Cl)c3cc(C(=O)N(CCN(C)C)Cc4ccco4)sc3c2c1 | -39.8 |
| O=C1CN(C(=O)CSc2nnc(Nc3ccccc3)s2)c2ccccc2N1 | 0.255 |
| COc1ccc(S(=O)(=O)NCC2CCCN(C(=O)CCC(F)(F)F)C2)cc1 (centres unmarked) | 2.06 |
| CC(C)c1ccc(OCC(=O)N(Cc2ccco2)C2CCS(=O)(=O)C2)cc1 (centres unmarked) | -79.4 |
| CCc1cc(C(=O)N2CCCC(CCC(=O)N3CCN(c4ccccn4)CC3)C2)no1 (centres unmarked) | -17.4 |
| CN1CCN(C(=O)C2=C[C@H](C3CC3)C[C@H](OCc3ccc(CO)cc3)O2)CC1 | -1.42 |
| COc1ccc(N2CCN(C(=O)Nc3ccccc3Cl)CC2)cc1 | 4.49 |
| CCOC(=O)c1ccc(NC(=O)C2CC(=O)N(c3ccc4c(c3)OCCO4)C2)cc1 (centres unmarked) | 10.7 |
| Cc1cccc(OCCOC(=O)C2CCN(S(=O)(=O)c3cccs3)CC2)c1 | 6.58 |
| C=CCOC(=O)C1=C(C)NC(=S)NC1/C=C/c1ccccc1 (centres unmarked) | -4.63 |
| C[C@]12CC[C@@H]3c4ccc(O)c(O)c4CC[C@H]3[C@@H]1CC[C@@H]2O | 15.4 |
| COc1ccccc1C1CC(c2ccccc2)=NN1S(=O)(=O)c1ccccc1 (centres unmarked) | 12 |
| CCOC(=O)N1CCN(S(=O)(=O)c2cc3c(cc2C)NC(=O)CO3)CC1 | -36.2 |
| CCOc1ccc(CNC2CCCc3ccccc32)cc1.O=C(O)C(=O)O (centres unmarked) | -68.1 |
| CC(=O)c1ccc(NC(=O)CSc2nnc(-c3ccco3)c(-c3ccco3)n2)cc1 | -33 |
| Cc1c(C#N)c(NC(=O)CCl)n(Cc2ccccc2)c1C | 31.1 |
| O=C(COc1ccc(Cl)cc1)Nc1c(-c2cccs2)nc2ccccn12 | -14.4 |
| CC(C)(C)OC(=O)N1CCC(NC(=O)c2nc[nH]c2C(=O)NC2CCN(C(=O)OC(C)(C)C)CC2)CC1 | -31.5 |
| CCOc1ccc(OCCSc2nc(N)cc(=O)[nH]2)cc1 | 1.58 |
| CCOc1ccc(NC(=O)CN(C)C(=O)CC(NC(=O)c2ccccc2)c2ccccc2)cc1OCC (centres unmarked) | -51.9 |
| O=C(C1=C[C@@H](C2CC2)C[C@@H](OCc2ccc(CO)cc2)O1)N1CCN(Cc2ccccc2)CC1 | -58.7 |
| Cn1nnnc1SCC(=O)N1CCN(c2cccc(Cl)c2)CC1 | -26.8 |

| Compound | hERG current change (%, negative = inhibition) at 10uM [%] |
| --- | --- |
| CCN(CC)CCCNC(=O)c1nn(-c2cccc(OC)c2)c(=O)c2ccccc12 | -70.6 |
| CC(C)Cn1c(N)c(C(=O)COC(=O)c2c(F)cccc2F)c(=O)n(C)c1=O | -16.7 |
| COc1ccc(C)cc1NS(=O)(=O)c1ccc2c(c1)CCN2C(C)=O | -17.2 |
| CCN(CC)S(=O)(=O)c1ccc2c(c1)nc(CCC(=O)Nc1ccc3c(c1)OCO3)n2CC | -0.447 |
| Cc1ccc(S(=O)(=O)N2CCOCC2)cc1NC(=O)CSc1nnc2cc(C)c3ccccc3n12 | -61.8 |
| O=C(N/N=C/c1cccc(O)c1)c1ccc(COc2cccc3cccnc23)cc1 | 22.8 |
| Cn1c(=O)n(Cc2ccccc2)c(=O)c2c1nc1n2CCCN1CCc1ccccc1 | -26 |
| N#CC(C#N)=C1C=CC=CN1/C(=C\c1ccco1)C(=O)c1ccccc1 | -57.8 |
| CCCc1cc(=O)[nH]c(SCC(=O)Nc2nonc2C)n1 | 4.4 |
| CCNC(=O)CCn1nc(-c2ccc(Cl)cc2)c2ccccc2c1=O | -29 |
| N=c1sccn1CC(=O)Nc1cc(S(=O)(=O)N2CCCCC2)ccc1Cl | -62.5 |
| COc1ccc(C(=O)Nc2ccc([N+](=O)[O-])cn2)cc1OC | -22.6 |
| CCN(CC)C(=O)CSc1nnc(-c2ccccn2)n1-c1ccc(C)c(C)c1 | -24.8 |
| O=C(O)C1C2C=CC(C3CC23)C1C(=O)O (centres unmarked) | 10.6 |
| CC(C)C(C)NC(=O)CSc1ccc(S(=O)(=O)N2CCOCC2)cn1 (centres unmarked) | -1.56 |
| CCOc1ccccc1C(=O)N1CCC(n2nnc3cc(C(F)(F)F)ccc32)CC1 | -60 |
| O=C(Cn1ncc(N2CCCC2)c(Cl)c1=O)c1ccc(Cl)cc1 | -21.2 |
| COc1ccc(OC)c(S(=O)(=O)Nc2c(F)cccc2F)c1 | 16 |
| O=C(CCN1CCCC1=O)NC1CCCc2c1cnn2-c1ccc(F)cc1F (centres unmarked) | -2.54 |
| CCOC(=O)N1CCN(C(=O)Cn2nc(C)n3nc(-c4ccc(OC)cc4)cc3c2=O)CC1 | 13.4 |
| O=C(Cc1ccc(Br)cc1)N1CCN(C(=O)c2ccccc2)CC1 | -30.1 |
| CCOC(=O)c1c(C)[nH]c(C)c1S(=O)(=O)NCCc1sccc1C | -0.705 |
| Cc1nn(C2CCS(=O)(=O)C2)c(Cl)c1/C=C/C(=O)OCC(=O)Nc1ccc2c(c1)OCO2 (centres unmarked) | 7.01 |
